In PubChem BioAssay (Tox21):
Inconclusive results are not listed. Calls of active or inactive are those of the source. Unless noted, the call rests on the fitted dose curve; in most records, active means well fitted curve in the direction sought with a large enough effect in the repeat runs; inconclusive means weak or mixed curves; inactive means no such curve, though single readings can be large; an effect the other way counts as inactive or inconclusive.

How the values were obtained:
[1] = qHTS assay to identify small molecule antagonists of the retinoid-related orphan receptor gamma (ROR-gamma) signaling pathway - cell viability counter screen (AID 1159520); further: nearly all actives have a fitted effect of over 50% in size; further: potency means the concentration at half of the fitted maximal effect
In short: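 Cytotoxicity was read from cellular ATP (CellTiter-Glo luminescence) after 16 hr at 37 C with 1 uM doxycycline induction. The inducer was added 2 hr after compound transfer to Tet-on ROR gamma CHO cells.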

[2] = molecular target: Nuclear receptor ROR-gamma (Homo sapiens) (UniProt P51449); assay: qHTS assay to identify small molecule antagonists of the retinoid-related orphan receptor gamma (ROR-gamma) signaling pathway (AID 1159521; further: nearly all actives have a fitted effect of over 50% in size; further: potency means the concentration at half of the fitted maximal effect)
In short: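 CHO cells expressing RORγ under a TET-on promoter, luciferase under RORE control. Dox 1 uM final, 16 h; compounds added 2 h prior. Luminescence decrease measured.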

[3] = qHTS assay to identify small molecule agonists of the AP-1 signaling pathway - cell viability counter screen (AID 1159525; calls by dose curve; further: nearly all actives have a fitted effect of over 55% in size; further: potency means the concentration at half of the fitted maximal effect)
In short: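 Intracellular ATP by Cell Titer Glo luminescence (30 min, RT) in the same ME-180 AP-1-bla wells after the 5 h compound exposure at 37 °C. Normalised to tetra n-octyl ammonium bromide and DMSO controls.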

[4] = qHTS assay to identify small molecule agonists of the AP-1 signaling pathway (AID 1159526; calls by dose curve; further: on the % scale 0 is the no-effect control and ±100 the full control effect)
[5] = molecular target: Retinoic acid receptor RXR-alpha (Homo sapiens) (UniProt P19793); assay: qHTS assay to identify small molecule agonists of the RXR signaling pathway (AID 1159527; calls by dose curve; further: on the % scale 0 is the no-effect control and ±100 the full control effect; nearly all actives have a fitted effect of over 35% in size)
In short: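 Beta-lactamase reporter assay, agonist format. Engineered HEK 293T line, charcoal-stripped FBS at 2%, overnight (16 hr) exposure, fluorescence at 460 and 530 nm after 405 nm excitation.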

[6] = qHTS assay to identify small molecule agonists of the RXR signaling pathway - cell viability counter screen (AID 1159529); further: nearly all actives have a fitted effect of over 50% in size; further: potency means the concentration at half of the fitted maximal effect
In short: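 Same-well viability check after the LiveBLAzer FRET read: CellTiter-Glo added, luminescence measured after 30 min at room temperature. Reporter HEK 293T cells had been treated with compounds for 16 hr following a 5 hr preincubation.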

[7] = qHTS assay to identify small molecule antagonists of the retinoic acid receptor (RAR) signaling pathway (AID 1159552; further: nearly all actives have a fitted effect of over 50% in size; further: potency means the concentration at half of the fitted maximal effect)
In short: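 Readout: luciferase luminescence, 30 min post-reagent at RT. Setup: C3RL4 RARE reporter cells, compounds plus retinol 1 uM final, 6 hr incubation at 37 C and 5% CO2.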

[8] = qHTS assay to identify small molecule antagonists of the retinoid acid receptor (RAR) signaling pathway - cell viability counter screen (AID 1159551); further: nearly all actives have a fitted effect of over 35% in size; further: potency means the concentration at half of the fitted maximal effect
In short: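 C3RL4 RARE-luciferase line; cpds + retinol 1 uM final, 6 h, 37 C/5% CO2; CellTiter-Glo ATP luminescence, 30 min RT.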

[9] = qHTS assay to identify small molecule agonists of the peroxisome proliferator-activated receptor delta (PPARd) signaling pathway - cell viability counter screen (AID 743211); further: nearly all actives have a fitted effect of over 55% in size; further: potency means the concentration at half of the fitted maximal effect
In short: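 Luminescent ATP viability assay (CellTiter-Glo, 30 min RT) in UAS-bla HEK293H cells carrying the PPAR delta reporter construct, 3000 cells/well, after a 17 h compound treatment at 37 C.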

[10] = qHTS assay to identify small molecule antagonists of the peroxisome proliferator-activated receptor delta (PPARd) signaling pathway - cell viability counter screen (AID 743213); further: nearly all actives have a fitted effect of over 50% in size; further: potency means the concentration at half of the fitted maximal effect
In short: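 HEK293H cells with the PPARd UAS-bla reporter, co-treated 17 h at 37 C with compounds and L165041 (300 nM final), were lysed with CellTiter-Glo. Luminescence indicated viable cell content.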

[11] = qHTS assay to identify small molecule agonists of the farnesoid-X-receptor (FXR) signaling pathway - cell viability counter screen (AID 743218); further: nearly all actives have a fitted effect of over 45% in size; further: potency means the concentration at half of the fitted maximal effect
In short: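 Luminescence from CellTiter-Glo, read after 30 min at RT, reports viability of GeneBLAzer FXR-UAS-bla HEK 293T cells treated 16 h with compounds in the wells used for the beta-lactamase reporter.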

[12] = qHTS assay to identify small molecule antagonists of the farnesoid-X-receptor (FXR) signaling pathway - cell viability counter screen (AID 743221; active means well fitted cell-killing curve with a large enough effect in the repeat runs, not every such curve was filed as active; further: nearly all actives have a fitted effect of over 50% in size; further: potency means the concentration at half of the fitted maximal effect)
In short: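 In GeneBLAzer FXR-UAS-bla HEK 293T cells stimulated with 50 uM chenodeoxycholic acid (final), compounds acted for 16 h at 37 C. Viability was assessed afterwards by CellTiter-Glo luminescence.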

[13] = qHTS assay to identify small molecule agonists of the vitamin D receptor (VDR) signaling pathway - cell viability counter screen (AID 743224)
In short: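 Cytotoxicity counter screen: VDR-bla cells, 16 h compound exposure at 37C, 5% CO2; CellTiter-Glo luminescence, 30 min RT, same wells as bla read.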

[14] = qHTS assay to identify small molecule antagonists of the vitamin D receptor (VDR) signaling pathway - cell viability counter screen (AID 743225); further: nearly all actives have a fitted effect of over 50% in size; further: potency means the concentration at half of the fitted maximal effect
In short: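 Luminescent cell viability (CellTiter-Glo) in VDR-bla HEK 293T cells after 16 h compound exposure at 37C in the presence of 3 nM final 1-alpha,25-dihydroxy vitamin D3.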

[15] = molecular target: Peroxisome proliferator-activated receptor delta (Homo sapiens) (UniProt Q03181); assay: qHTS assay to identify small molecule agonists of the peroxisome proliferator-activated receptor delta (PPARd) signaling pathway (AID 743212; calls by dose curve; further: on the % scale 0 is the no-effect control and ±100 the full control effect)
In short: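 Steps: seed PPARd-bla HEK293H cells; incubate 5 h, 37 C, 5% CO2; add compounds in DMSO; incubate, 37 C; add LiveBLAzer B/G FRET substrate; hold 2 h at room temperature; measure fluorescence.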

[16] = molecular target: Peroxisome proliferator-activated receptor delta (Homo sapiens) (UniProt Q03181); assay: qHTS assay to identify small molecule antagonists of the peroxisome proliferator-activated receptor delta (PPARd) signaling pathway (AID 743215; active means well fitted inhibition curve with a large enough effect in the signal ratio in the repeat runs, not every such curve was filed as active; the % refers to the signal ratio;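 further: cells stimulated with agonist L165041 at 300 nM final during compound exposure; potency means the concentration at half of the fitted maximal effect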)
In short: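 HEK293H GeneBLAzer PPARd UAS-bla reporter cells; cpd + L165041 300 nM final, 17 h 37 C; LiveBLAzer B/G FRET substrate 2 h RT; fluorescence intensity read-out. Antagonist mode.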

[17] = molecular target: Vitamin D3 receptor (Homo sapiens) (UniProt P11473); assay: qHTS assay to identify small molecule agonists of the vitamin D receptor (VDR) signaling pathway (AID 743222; calls by dose curve; further: on the % scale 0 is the no-effect control and ±100 the full control effect)
In short: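 Beta-lactamase reporter readout (LiveBLAzer B/G FRET, 2 h RT) in VDR-bla cells after 16 h compound treatment at 37C, 5% CO2; cells pre-incubated 4 h before pin transfer of DMSO solutions.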

[18] = molecular target: Vitamin D3 receptor (Homo sapiens) (UniProt P11473); assay: qHTS assay to identify small molecule antagonists of the vitamin D receptor (VDR) signaling pathway (AID 743223; active means well fitted inhibition curve with a large enough effect in the signal ratio in the repeat runs, not every such curve was filed as active; the % refers to the signal ratio; further: potency means the concentration at half of the fitted maximal effect)
In short: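 Agonist 1alpha,25-dihydroxyvitamin D3 (3 nM in well) was added with each compound to VDR-bla cells preincubated 4 h. Cells stood 16 h at 37C, then FRET substrate 2 h at room temperature; fluorescence intensity recorded.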

[19] = molecular target: Bile acid receptor (Homo sapiens) (UniProt Q96RI1); assay: qHTS assay to identify small molecule antagonists of the farnesoid-X-receptor (FXR) signaling pathway (AID 743217; active means well fitted inhibition curve with a large enough effect in the signal ratio in the repeat runs, not every such curve was filed as active; the % refers to the signal ratio; further: on the % scale 0 is the no-effect control and ±100 the full control effect)
In short: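 Read-out: beta-lactamase FRET fluorescence (LiveBLAzer B/G substrate, 2 h, room temperature) in GeneBLAzer FXR-UAS-bla HEK 293T cells. Compounds were co-dosed with 50 uM chenodeoxycholic acid (final) and incubated 16 h at 37 °C.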

[20] = molecular target: Bile acid receptor (Homo sapiens) (UniProt Q96RI1); assay: qHTS assay to identify small molecule agonists of the farnesoid-X-receptor (FXR) signaling pathway (AID 743220; active means well fitted activation curve with a large enough effect in the signal ratio in the repeat runs, not every such curve was filed as active; the % refers to the signal ratio; further: on the % scale 0 is the no-effect control and ±100 the full control effect)
In short: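 FXR-UAS-bla HEK 293T cells carrying a UAS-driven beta-lactamase reporter were plated for 5 h at 37C/5% CO2, then exposed to DMSO-dissolved Tox21 10K compounds for 16 h at 37C. A LiveBLAzer B/G FRET substrate was loaded for 2 h at room temperature before fluorescence reading.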

Chain of Vitamin D3 receptor (Homo sapiens) (P11473 whole entry, looked up): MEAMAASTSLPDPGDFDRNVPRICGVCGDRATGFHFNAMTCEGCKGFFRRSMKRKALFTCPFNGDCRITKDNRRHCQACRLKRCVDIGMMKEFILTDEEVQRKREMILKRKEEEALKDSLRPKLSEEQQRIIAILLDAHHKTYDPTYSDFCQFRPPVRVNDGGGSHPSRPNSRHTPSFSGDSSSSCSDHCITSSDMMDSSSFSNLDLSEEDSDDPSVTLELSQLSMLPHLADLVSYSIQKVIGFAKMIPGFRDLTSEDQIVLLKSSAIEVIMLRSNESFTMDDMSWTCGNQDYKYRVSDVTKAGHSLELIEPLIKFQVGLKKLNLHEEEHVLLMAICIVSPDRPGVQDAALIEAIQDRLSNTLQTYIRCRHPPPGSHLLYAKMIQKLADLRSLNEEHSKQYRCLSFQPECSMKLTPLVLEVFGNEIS
Chain of Retinoic acid receptor RXR-alpha (Homo sapiens) (P19793 whole entry, looked up): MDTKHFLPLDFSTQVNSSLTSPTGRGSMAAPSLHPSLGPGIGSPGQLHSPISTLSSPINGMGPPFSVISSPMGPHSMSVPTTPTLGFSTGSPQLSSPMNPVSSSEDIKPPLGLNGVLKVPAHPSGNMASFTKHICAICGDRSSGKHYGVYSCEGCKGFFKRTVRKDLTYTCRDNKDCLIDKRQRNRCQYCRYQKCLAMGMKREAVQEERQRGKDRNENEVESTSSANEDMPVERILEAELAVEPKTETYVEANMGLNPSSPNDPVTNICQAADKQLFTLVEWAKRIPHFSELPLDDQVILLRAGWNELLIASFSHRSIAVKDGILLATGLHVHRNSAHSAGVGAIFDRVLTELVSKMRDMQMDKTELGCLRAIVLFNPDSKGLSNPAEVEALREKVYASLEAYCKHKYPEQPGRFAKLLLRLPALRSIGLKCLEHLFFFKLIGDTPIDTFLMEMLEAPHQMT
Chain of Bile acid receptor (Homo sapiens) (Q96RI1 whole entry, looked up): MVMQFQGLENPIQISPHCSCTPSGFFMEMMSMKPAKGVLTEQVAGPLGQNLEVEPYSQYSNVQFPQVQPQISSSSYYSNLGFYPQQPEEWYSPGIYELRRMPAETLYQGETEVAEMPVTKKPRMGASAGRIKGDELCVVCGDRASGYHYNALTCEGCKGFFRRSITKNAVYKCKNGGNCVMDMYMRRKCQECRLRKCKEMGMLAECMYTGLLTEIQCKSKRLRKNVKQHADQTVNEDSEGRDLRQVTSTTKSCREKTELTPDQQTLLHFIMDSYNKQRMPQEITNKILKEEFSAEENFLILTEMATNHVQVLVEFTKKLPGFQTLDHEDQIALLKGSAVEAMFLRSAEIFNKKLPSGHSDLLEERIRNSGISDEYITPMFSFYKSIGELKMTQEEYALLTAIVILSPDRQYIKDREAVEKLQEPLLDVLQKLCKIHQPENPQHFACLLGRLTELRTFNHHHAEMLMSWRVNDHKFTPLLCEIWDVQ
Chain of Peroxisome proliferator-activated receptor delta (Homo sapiens) (Q03181 whole entry, looked up): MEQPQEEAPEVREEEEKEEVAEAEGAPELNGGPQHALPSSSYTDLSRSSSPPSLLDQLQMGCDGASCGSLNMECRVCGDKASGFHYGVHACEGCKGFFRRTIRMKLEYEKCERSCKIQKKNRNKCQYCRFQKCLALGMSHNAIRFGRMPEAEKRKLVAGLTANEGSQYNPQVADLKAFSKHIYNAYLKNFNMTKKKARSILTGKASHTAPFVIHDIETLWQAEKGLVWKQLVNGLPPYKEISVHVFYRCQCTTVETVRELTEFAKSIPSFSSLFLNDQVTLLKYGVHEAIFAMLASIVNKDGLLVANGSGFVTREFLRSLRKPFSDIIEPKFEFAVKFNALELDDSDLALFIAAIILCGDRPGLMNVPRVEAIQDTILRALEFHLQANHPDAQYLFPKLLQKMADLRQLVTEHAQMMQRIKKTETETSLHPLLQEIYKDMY

CCN(CCC#N)c1ccc(N=Nc2ccc([N+](=O)[O-])cc2)cc1
inactive: Potency [1] | Potency [2] | Potency [3] | Potency [4] | Potency [5] | Potency [6] | Potency [7]

C/C=C/C(=O)C1=C(C)C=CCC1(C)C
inactive: Potency [1] | Potency [2] | Potency [3] | Potency [4] | Potency [5] | Potency [6]

[Cl][Sc]([Cl])[Cl]
inactive: Potency [1] | Potency [2] | Potency [3] | Potency [4] | Potency [5] | Potency [6] | Potency [8]

Cc1cccc(C)c1C
inactive: Potency [1] | Potency [2] | Potency [3] | Potency [4] | Potency [5] | Potency [6] | Potency [8]

Brc1cc(Br)cc(Br)c1
inactive: Potency [1] | Potency [2] | Potency [3] | Potency [4] | Potency [6]

O=C1CCC(=O)N1
inactive: Potency [1] | Potency [2] | Potency [3] | Potency [4] | Potency [5] | Potency [6] | Potency [8]

CC1CCC(C(C)(C)O)CC1 (configuration not stated)
inactive: Potency [1] | Potency [2] | Potency [3] | Potency [4] | Potency [5] | Potency [6]

C=COCCCC
inactive: Potency [1] | Potency [2] | Potency [3] | Potency [4] | Potency [6] | Potency [7]

CC(C)(C)C1=CC(=O)C(C(C)(C)C)=CC1=O
active: Potency [2] 10.6 µM
inactive: Potency [1] | Potency [3] | Potency [4]

Cc1c[nH]c(=O)[nH]c1=O
inactive: Potency [1] | Potency [2] | Potency [3] | Potency [4] | Potency [6] | Potency [8] | Potency [7]

NC(=O)C1CO1 (configuration not stated)
inactive: Potency [1] | Potency [2] | Potency [3] | Potency [5] | Potency [8] | Potency [7]

CC(C)=NNC(N)=S
inactive: Potency [1] | Potency [2] | Potency [3] | Potency [6] | Potency [8]

CN(C)CCOc1ccc(/C(=C(/CCCl)c2ccccc2)c2ccccc2)cc1
active: Potency [9] 14.5 µM | Potency [10] 10.3 µM | Potency [11] 20.5 µM | Potency [12] 40.9 µM | Potency [13] 12.9 µM | Potency [14] 12.9 µM | Potency [1] 51 µM | Potency [2] 22.8 µM | Potency [3] 36.4 µM | Potency [6] 18.3 µM | Potency [8] 51 µM | Potency [7] 57.2 µM

Cc1ccc(C=O)cc1
inactive: Potency [1] | Potency [2] | Potency [3] | Potency [5] | Potency [6] | Potency [8]

CCc1c(C)cc(N)c(CC)c1N
inactive: Potency [1] | Potency [2] | Potency [3] | Potency [5] | Potency [6]

CCCCNc1ccc(NCCCC)c2c1C(=O)c1ccccc1C2=O
inactive: activity, negative = cytotoxicity [1] -0.683% [at 19 µM] | activity change, negative = inhibition [2] -8.88% [at 19 µM] | viability change, negative = cytotoxic [3] -8.5% [at 15.8 µM] | activation [5] 10.8% [at 15.8 µM] | activity change, negative = cytotoxicity [6] 10.1% [at 15.8 µM] | activity change, negative = cytotoxicity [8] 0.361% [at 19 µM] | activity, negative = inhibition [7] -19% [at 19 µM]

CCCCCCCCOC(=O)c1cc(O)c(O)c(O)c1
inactive: outcome [15] | outcome [17] | Potency [8] | Potency [7]
active: Potency [9] 43.6 µM | Potency [10] 43.6 µM | Potency [16] 49 µM | Potency [18] 54.9 µM | Potency [13] 24.5 µM | Potency [14] 27.5 µM | Potency [1] 2.43 µM | Potency [2] 1.93 µM | Potency [3] 54.9 µM | Potency [6] 43.6 µM

N#Cc1ccc(C/C(=N/NC(=O)Nc2ccc(OC(F)(F)F)cc2)c2cccc(C(F)(F)F)c2)cc1
inactive: Potency [1] | Potency [2] | Potency [3] | Potency [8]

CCOC(=O)C1=NN(c2ccc(Cl)cc2Cl)C(C)(C(=O)OCC)C1 (configuration not stated)
inactive: Potency [1] | Potency [3] | Potency [5] | Potency [6] | Potency [8] | Potency [7]
active: Potency [2] 30.6 µM

[Cl][Dy]([Cl])[Cl]
inactive: Potency [1] | Potency [2] | Potency [3] | Potency [6]

CN1CCN(C)CC1
inactive: Potency [1] | Potency [2] | Potency [3] | Potency [5] | Potency [6] | Potency [8] | Potency [7]

Clc1cccc(Cl)n1
inactive: Potency [1] | Potency [2] | Potency [3] | Potency [5] | Potency [6] | Potency [8]

O=C1CCC/C=C\CCCCCCCCCC1
inactive: Potency [9] | outcome [15] | Potency [19] | Potency [11] | outcome [20] | Potency [12] | outcome [17] | Potency [18] | Potency [14] | Potency [1] | Potency [2] | Potency [3] | Potency [8] | Potency [7]

O=C(NCc1ncc(C(F)(F)F)cc1Cl)c1c(Cl)cccc1Cl
inactive: Potency [1] | Potency [3] | Potency [4] | Potency [8]
active: Potency [2] 12.2 µM

O=C(Nc1ccccc1)c1cc(Cl)ccc1O
inactive: outcome [20] | outcome [17] | Potency [3] | Potency [8] | Potency [7]
active: Potency [11] 38.9 µM | Potency [13] 12.3 µM | Potency [14] 12.3 µM | Potency [1] 24.3 µM | Potency [2] 12.2 µM

CCn1c2ccccc2c2ccccc21
inactive: Potency [1] | Potency [2] | Potency [3] | Potency [5] | Potency [8] | Potency [7]

O=C1OC(O)C(C(Cl)Cl)=C1Cl (configuration not stated)
active: Potency [1] 7.07 µM | Potency [2] 14.1 µM
inactive: outcome [15] | Potency [12] | outcome [17] | Potency [3] | Potency [8]

CN1CC[C@H](c2c(O)cc(O)c3c(=O)cc(-c4ccccc4Cl)oc23)[C@H](O)C1
inactive: Potency [9] | Potency [10] | Potency [11] | Potency [12] | Potency [14] | Potency [3] | Potency [6]
active: Potency [1] 0.237 µM | Potency [2] 0.298 µM | Potency [7] 0.0668 µM
